Laboratory results published in PubChem BioAssay (Tox21).
Values joined by “and” are separate entries in the source; they are usually repeats but may differ in a detail not shown here. Identical values can stand only once. Results filed as inconclusive are left out. Entries that show only a call come without a potency. More than one record can exist for a structure, and the calls need not agree. Active and inactive are the calls of the source. Calls follow the shape of the dose curve; as a rule, active = well fitted curve in the direction sought with a large enough effect in the repeat runs; inconclusive = weak or mixed curves; inactive = no such curve, though single readings can be large; an effect the other way counts as inactive or inconclusive.

Assays:
[1] = molecular target: Cytochrome P450 2D6 (Homo sapiens) (UniProt P10635); assay: Cytochrome P450 Family 2 Subfamily D Member 6 (CYP2D6) small molecule antagonists: luciferase reporter qHTS assay (AID 1671196); also: nearly all actives have a fitted effect of over 50% in size
Outline: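 Luminescence (RLU), read 20 min after detection reagent, indicated CYP2D6 conversion of proluciferin to luciferin during a 1 h NADPH-dependent reaction at room temperature.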

[2] = molecular target: Cytochrome P450 2C19 (Homo sapiens) (UniProt P33261); assay: Cytochrome P450 Family 2 Subfamily C Member 19 (CYP2C19) small molecule antagonists: luciferase reporter qHTS assay (AID 1671197); also: nearly all actives have a fitted effect of over 65% in size
Outline: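 First, compounds are pinned into enzyme-substrate mix and held 10 min at room temperature. Second, NADPH regeneration solution is added and plates incubate 1 h at 37C. Third, detection reagent is added and luminescence read after 20 min.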

[3] = molecular target: Cytochrome P450 2C9 (Homo sapiens) (UniProt P11712); assay: Cytochrome P450 Family 2 Subfamily C Member 9 (CYP2C9) small molecule antagonists: luciferase reporter qHTS assay (AID 1671198); also: nearly all actives have a fitted effect of over 50% in size
Outline: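 CYP2C9 activity was measured with a P450-Glo proluciferin substrate. Enzyme–substrate mix was held with compound for 10 min at room temperature, then NADPH regeneration solution was added for 1 h at 37C. Luciferin product was read as luminescence.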

[4] = molecular target: Cytochrome P450 1A2 (Homo sapiens) (UniProt P05177); assay: Cytochrome P450 Family 1 Subfamily A Member 2 (CYP1A2) small molecule antagonists: luciferase reporter qHTS assay (AID 1671199); also: nearly all actives have a fitted effect of over 50% in size
Outline: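 CYP1A2 turnover of a luminogenic substrate was quantified after 1 h with NADPH regeneration at room temperature. Furafylline served as positive control.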

[5] = molecular target: Voltage-gated inwardly rectifying potassium channel KCNH2 (Homo sapiens) (UniProt Q12809); assay: Human Ether-a-go-go-Related Gene (hERG) channel small molecule antagonists: fluorescence cell-based qHTS assay (AID 1671200); also: nearly all actives have a fitted effect of over 50% in size
Outline: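 Cell line hERG-U2OS; dye FluxOR II, 1 h RT dark; Tl+ stimulus; ex 480/em 540 nm, read each second for 2 min.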

[6] = molecular target: Cytochrome P450 3A4 (Homo sapiens) (UniProt P08684); assay: Cytochrome P450 Family 3 Subfamily A Member 4 (CYP3A4) small molecule antagonists: luciferase reporter qHTS assay (AID 1671201); also: nearly all actives have a fitted effect of over 50% in size
Outline: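 Room-temperature assay throughout: 10 min compound–enzyme/substrate preincubation, 1 h reaction after NADPH regeneration solution, 20 min detection. Luciferin formed from proluciferin substrate is quantified by luminescence.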
Potency is read from the fitted curve at half-maximal effect.

Chain of Cytochrome P450 2C9 (Homo sapiens) (P11712 whole entry, looked up): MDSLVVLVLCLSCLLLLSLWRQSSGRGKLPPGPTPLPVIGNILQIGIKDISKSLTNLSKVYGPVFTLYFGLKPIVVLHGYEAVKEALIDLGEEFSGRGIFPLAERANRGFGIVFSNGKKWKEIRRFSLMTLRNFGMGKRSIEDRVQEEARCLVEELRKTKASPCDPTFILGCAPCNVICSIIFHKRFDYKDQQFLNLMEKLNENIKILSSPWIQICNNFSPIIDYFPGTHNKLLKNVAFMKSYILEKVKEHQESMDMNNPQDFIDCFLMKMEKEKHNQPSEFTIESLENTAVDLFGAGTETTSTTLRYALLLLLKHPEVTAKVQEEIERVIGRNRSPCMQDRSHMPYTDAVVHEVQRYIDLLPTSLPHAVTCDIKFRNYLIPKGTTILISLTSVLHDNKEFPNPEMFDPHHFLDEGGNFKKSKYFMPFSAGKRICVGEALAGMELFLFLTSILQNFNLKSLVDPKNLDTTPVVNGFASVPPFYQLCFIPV
Chain of Voltage-gated inwardly rectifying potassium channel KCNH2 (Homo sapiens) (Q12809 whole entry, looked up): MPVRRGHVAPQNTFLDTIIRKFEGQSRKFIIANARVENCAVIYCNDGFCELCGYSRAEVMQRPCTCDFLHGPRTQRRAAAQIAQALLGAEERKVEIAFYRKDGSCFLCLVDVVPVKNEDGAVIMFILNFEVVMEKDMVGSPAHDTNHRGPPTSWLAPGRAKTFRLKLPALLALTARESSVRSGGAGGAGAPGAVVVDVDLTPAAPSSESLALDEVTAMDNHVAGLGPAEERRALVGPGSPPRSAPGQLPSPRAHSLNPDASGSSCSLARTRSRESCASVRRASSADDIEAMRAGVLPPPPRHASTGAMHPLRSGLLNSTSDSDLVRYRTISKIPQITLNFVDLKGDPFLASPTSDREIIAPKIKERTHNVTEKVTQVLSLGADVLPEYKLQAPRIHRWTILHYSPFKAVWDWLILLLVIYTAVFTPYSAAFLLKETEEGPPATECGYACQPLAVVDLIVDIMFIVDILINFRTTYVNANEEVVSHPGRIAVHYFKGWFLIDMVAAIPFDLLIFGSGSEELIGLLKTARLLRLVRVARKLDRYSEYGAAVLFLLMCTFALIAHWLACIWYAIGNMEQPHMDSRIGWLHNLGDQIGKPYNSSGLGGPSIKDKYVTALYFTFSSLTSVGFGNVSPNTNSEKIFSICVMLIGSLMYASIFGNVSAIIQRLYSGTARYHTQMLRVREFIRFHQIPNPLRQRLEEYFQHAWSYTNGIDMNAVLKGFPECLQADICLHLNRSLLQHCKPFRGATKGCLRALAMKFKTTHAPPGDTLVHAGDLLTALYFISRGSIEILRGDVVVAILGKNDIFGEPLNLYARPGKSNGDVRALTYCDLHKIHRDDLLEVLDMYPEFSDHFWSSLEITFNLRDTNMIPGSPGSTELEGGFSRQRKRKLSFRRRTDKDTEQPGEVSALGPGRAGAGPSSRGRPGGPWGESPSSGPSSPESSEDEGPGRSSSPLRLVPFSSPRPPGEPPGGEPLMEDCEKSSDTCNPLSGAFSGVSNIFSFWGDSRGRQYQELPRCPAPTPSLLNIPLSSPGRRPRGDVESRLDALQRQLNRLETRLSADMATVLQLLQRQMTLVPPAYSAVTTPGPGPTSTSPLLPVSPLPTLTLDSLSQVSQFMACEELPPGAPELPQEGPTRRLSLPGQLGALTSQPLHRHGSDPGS
Chain of Cytochrome P450 2C19 (Homo sapiens) (P33261 whole entry, looked up): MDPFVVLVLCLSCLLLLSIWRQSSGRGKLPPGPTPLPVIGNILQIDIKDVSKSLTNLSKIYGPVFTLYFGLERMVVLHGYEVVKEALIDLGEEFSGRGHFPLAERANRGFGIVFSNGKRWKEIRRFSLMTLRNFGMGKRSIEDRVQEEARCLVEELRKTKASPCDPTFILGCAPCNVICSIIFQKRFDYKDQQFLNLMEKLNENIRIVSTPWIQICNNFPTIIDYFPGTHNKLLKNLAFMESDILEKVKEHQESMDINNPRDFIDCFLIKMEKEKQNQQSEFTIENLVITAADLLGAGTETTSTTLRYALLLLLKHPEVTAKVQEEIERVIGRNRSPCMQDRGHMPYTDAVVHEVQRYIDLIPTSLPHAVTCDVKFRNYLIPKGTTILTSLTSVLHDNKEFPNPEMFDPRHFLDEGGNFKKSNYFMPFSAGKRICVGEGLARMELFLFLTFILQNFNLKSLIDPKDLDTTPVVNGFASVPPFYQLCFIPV
Chain of Cytochrome P450 3A4 (Homo sapiens) (P08684 whole entry, looked up): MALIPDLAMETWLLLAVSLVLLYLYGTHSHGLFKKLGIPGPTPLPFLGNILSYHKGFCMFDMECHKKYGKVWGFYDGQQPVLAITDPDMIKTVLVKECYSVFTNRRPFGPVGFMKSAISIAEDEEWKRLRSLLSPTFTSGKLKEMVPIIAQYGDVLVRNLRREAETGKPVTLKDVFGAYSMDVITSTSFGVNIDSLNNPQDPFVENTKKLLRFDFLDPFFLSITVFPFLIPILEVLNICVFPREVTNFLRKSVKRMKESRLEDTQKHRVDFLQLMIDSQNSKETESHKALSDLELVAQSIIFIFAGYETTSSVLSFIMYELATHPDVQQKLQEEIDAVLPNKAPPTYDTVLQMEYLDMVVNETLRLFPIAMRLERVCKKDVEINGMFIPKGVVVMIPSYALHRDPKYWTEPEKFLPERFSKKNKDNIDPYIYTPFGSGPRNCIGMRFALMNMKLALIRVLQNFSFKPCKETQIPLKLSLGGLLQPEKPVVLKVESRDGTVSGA
Chain of Cytochrome P450 2D6 (Homo sapiens) (P10635 whole entry, looked up): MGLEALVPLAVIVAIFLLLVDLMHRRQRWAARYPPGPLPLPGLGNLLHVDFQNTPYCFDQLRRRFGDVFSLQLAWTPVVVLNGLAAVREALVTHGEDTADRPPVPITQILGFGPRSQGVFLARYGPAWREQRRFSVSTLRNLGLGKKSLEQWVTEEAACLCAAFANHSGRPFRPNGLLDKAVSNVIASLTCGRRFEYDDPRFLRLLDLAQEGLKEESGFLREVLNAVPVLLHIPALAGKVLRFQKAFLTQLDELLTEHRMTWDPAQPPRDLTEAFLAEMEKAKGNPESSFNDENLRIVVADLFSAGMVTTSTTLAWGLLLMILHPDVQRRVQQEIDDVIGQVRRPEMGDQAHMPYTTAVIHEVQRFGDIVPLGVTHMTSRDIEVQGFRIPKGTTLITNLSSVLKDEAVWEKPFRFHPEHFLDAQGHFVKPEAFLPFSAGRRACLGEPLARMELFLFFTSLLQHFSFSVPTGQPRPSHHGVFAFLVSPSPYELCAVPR
Chain of Cytochrome P450 1A2 (Homo sapiens) (P05177 whole entry, looked up): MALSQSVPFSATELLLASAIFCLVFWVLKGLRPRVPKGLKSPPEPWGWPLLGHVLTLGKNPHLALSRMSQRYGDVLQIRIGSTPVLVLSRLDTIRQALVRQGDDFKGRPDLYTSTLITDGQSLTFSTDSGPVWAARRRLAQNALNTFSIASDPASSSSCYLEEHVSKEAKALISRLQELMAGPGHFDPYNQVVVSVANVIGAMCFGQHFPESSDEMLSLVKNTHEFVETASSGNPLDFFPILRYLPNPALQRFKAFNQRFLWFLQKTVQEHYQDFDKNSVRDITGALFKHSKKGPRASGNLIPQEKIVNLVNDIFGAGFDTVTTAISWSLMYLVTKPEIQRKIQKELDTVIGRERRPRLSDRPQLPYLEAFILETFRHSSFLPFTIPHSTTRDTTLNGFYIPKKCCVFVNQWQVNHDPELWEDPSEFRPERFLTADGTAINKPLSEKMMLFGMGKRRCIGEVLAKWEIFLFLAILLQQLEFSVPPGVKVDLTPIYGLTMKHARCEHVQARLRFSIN

SMILES	Potency [1]	Potency [2]	Potency [3]	Potency [4]	Potency [5]	Potency [6]
c1ccc(Nc2ccccc2)cc1	inactive	4.48 µM (active) and 22.4 µM (active)	35.6 µM (active) and 39.9 µM (active)	35.6 µM (active)	inactive	3.17 µM (active) and inactive
C=C(C)C1CC=C(C)CC1 (configuration not stated)	inactive	inactive	inactive	inactive	inactive	inactive
Nc1ccc(S(=O)(=O)Nc2cnc3ccccc3n2)cc1	inactive	39.9 µM (active)	11.2 µM (active) and 15.5 µM (active)	–	inactive	inactive
CC(=O)c1ccccn1	inactive	20.2 µM (active) and inactive	inactive	64 µM (active) and inactive	inactive	inactive
CC(C)=CCCC(C)CCO (configuration not stated)	inactive	inactive and 50.2 µM (active)	inactive	–	inactive	inactive and 39.9 µM (active)
O=C(Nc1ccc(Cl)cc1)Nc1ccc(Cl)c(Cl)c1	inactive	5 µM (active) and 7.1 µM (active) and 8.71 µM (active)	5 µM (active) and 5.64 µM (active) and 4.9 µM (active)	17.8 µM (active) and 22.4 µM (active) and 17.4 µM (active)	inactive	inactive
CC1=CC2C3CC(C=C3C)C2C1 (configuration not stated)	inactive	inactive and 39.9 µM (active)	inactive	inactive	inactive	inactive and 12.6 µM (active)
C[C@]12CC[C@H]3[C@@H](CCC4=CC(=O)CC[C@@]43C)[C@@H]1CC[C@@H]2C(=O)CO	inactive	7.1 µM (active) and 8.71 µM (active)	39.9 µM (active) and 27.5 µM (active)	–	inactive	inactive
CCC(C)(O)CCCC(C)C (configuration not stated)	inactive	inactive	inactive	inactive	inactive	inactive
C=CC(C)(CCC=C(C)C)OC(C)=O (configuration not stated)	inactive	inactive and 17.8 µM (active)	inactive and 35.6 µM (active)	inactive	inactive	inactive and 28.3 µM (active)
c1cc(N(CC2CO2)CC2CO2)ccc1OCC1CO1 (configuration not stated)	56.4 µM (active)	inactive and 79.6 µM (active)	63.4 µM (active) and 39.9 µM (active)	63.3 µM (active)	inactive	inactive
COc1ccc(C(=O)CC(=O)c2ccc(C(C)(C)C)cc2)cc1	38.3 µM (active) and inactive	8.57 µM (active) and inactive	21.5 µM (active)	34.1 µM (active)	inactive	inactive
O=C(OCc1ccccc1)c1ccccc1O	inactive	5.6 µM (active) and 17.8 µM (active)	35.6 µM (active)	31.5 µM (active) and 28.3 µM (active)	inactive	inactive
O=CCCCC=O	inactive	inactive	inactive	inactive	inactive	inactive
CCCCC(CC)COC(=O)c1ccc(N(C)C)cc1 (configuration not stated)	30.9 µM (active)	40.1 µM (active) and 20 µM (active) and 6.92 µM (active)	31.9 µM (active) and 17.8 µM (active) and 15.5 µM (active)	12.7 µM (active) and 7.1 µM (active) and 4.56 µM (active)	inactive	inactive
Cc1cccc(C(=O)O)c1	inactive	inactive	inactive	inactive	inactive	inactive
COc1ccccc1/C=C/C=O	inactive	39.9 µM (active)	inactive	29 µM (active) and 25.2 µM (active)	inactive	inactive
COC(=O)Nc1nc2ccc(S(=O)c3ccccc3)cc2[nH]1 (configuration not stated)	inactive	79.6 µM (active) and inactive	inactive	28.2 µM (active) and 17.4 µM (active)	inactive	inactive
CC(=O)O[C@]1(C(C)=O)CC[C@H]2[C@@H]3C=C(Cl)C4=CC(=O)[C@@H]5C[C@@H]5[C@]4(C)[C@H]3CC[C@@]21C	inactive	inactive and 39.9 µM (active)	15.9 µM (active) and 31.7 µM (active) and 13.8 µM (active)	inactive	inactive	inactive
Cc1ccc2c(n1)Oc1ccc(C(C)C(=O)OCC(=O)N(C)C)cc1C2 (configuration not stated)	38.9 µM (active)	17.4 µM (active)	21.9 µM (active)	inactive	inactive	inactive
Cc1cccc([N+](=O)[O-])c1C	inactive	inactive	inactive	inactive	inactive	inactive
CCCCOCCOCCOCCO	inactive	inactive	inactive	–	inactive	inactive
S=C(NC1CCCCC1)NC1CCCCC1	31.1 µM (active) and 22.4 µM (active)	7.81 µM (active) and 8.94 µM (active)	12.4 µM (active) and 35.6 µM (active)	78.1 µM (active) and inactive	inactive	17.5 µM (active) and 28.3 µM (active)
O=Cc1ccccc1O	inactive	inactive	inactive	inactive	inactive	inactive

SMILES	Potency [1]	Potency [2]	Potency [3]	Potency [4]	Potency [5]	Potency [6]
CC(C)OB(OC(C)C)OC(C)C	inactive	40 µM (active) and inactive	inactive	inactive	inactive	inactive
CCCCC/C=C/C=C/C=O	inactive and 35.6 µM (active)	31.4 µM (active) and 39.9 µM (active)	35.6 µM (active)	inactive and 71 µM (active)	inactive	inactive and 39.9 µM (active)
Cc1c(C(N)=O)cc([N+](=O)[O-])cc1[N+](=O)[O-]	inactive	inactive	inactive	inactive	inactive	inactive
c1ccncc1	inactive	inactive	inactive	inactive	inactive	inactive
C[C@]12CCC(=O)C=C1CC[C@@H]1[C@@H]2C(=O)C[C@@]2(C)[C@H]1CC[C@]2(O)C(=O)CO	inactive	25.2 µM (active)	inactive	inactive	inactive	inactive
CC(C)OC=O	inactive	inactive	inactive	inactive	inactive	inactive
C/C=C/C(=O)O	inactive	inactive	inactive	inactive	inactive	inactive
CC1=CCC(C(C)(C)O)CC1 (configuration not stated)	inactive	inactive	inactive	inactive	inactive	inactive
Cc1ccc(C(=O)c2cc(O)c(O)c([N+](=O)[O-])c2)cc1	inactive	inactive	–	inactive	inactive	–
COc1cc([C@@H]2c3cc4c(cc3[C@H](O)[C@H]3COC(=O)[C@H]23)OCO4)cc(OC)c1OC	inactive	–	2.83 µM (active) and 2.19 µM (active)	35.6 µM (active)	inactive	–
Brc1cc(Oc2cc(Br)c(Br)c(Br)c2Br)c(Br)c(Br)c1Br	inactive	10.1 µM (active) and inactive	–	inactive	inactive	inactive
COC(=O)C1=C(C)NC(C)=C(C(=O)OCCN(C)Cc2ccccc2)C1c1cccc([N+](=O)[O-])c1 (configuration not stated)	–	–	–	inactive	10.9 µM (active) and 8.49 µM (active)	–
Oc1ccc(O)cc1	inactive	inactive	–	inactive	inactive	inactive
COc1cccc2c1C(=O)c1c(O)c3c(c(O)c1C2=O)C[C@@](O)(C(=O)CO)C[C@@H]3O[C@H]1C[C@H](N)[C@H](O)[C@H](C)O1	–	inactive	–	–	inactive	–
Nc1ncn([C@@H]2O[C@H](CO)[C@@H](O)[C@H]2O)c(=O)n1	inactive	–	inactive	inactive	inactive	inactive
CCC(C)c1ccccc1O (configuration not stated)	inactive	inactive	–	–	inactive	inactive
c1cc(-c2ccncc2)ccn1	–	35.9 µM (active)	40.3 µM (active) and 35.6 µM (active)	40.3 µM (active) and 35.6 µM (active)	inactive	inactive
CCC(C)OC(=O)c1ccc(O)cc1 (configuration not stated)	63.3 µM (active)	35.8 µM (active) and 25.2 µM (active)	–	20.1 µM (active) and 35.6 µM (active)	inactive	inactive
CN(C)CCN(Cc1cccs1)c1ccccn1	–	inactive	inactive	inactive and 27.5 µM (active)	–	–
c1ccc2sc(SSN3CCOCC3)nc2c1	–	17.8 µM (active)	15.9 µM (active) and 11.2 µM (active)	20 µM (active) and 22.4 µM (active)	inactive	inactive
CC(C)(C)NC(=O)[C@H]1CC[C@H]2[C@@H]3CC[C@H]4NC(=O)C=C[C@]4(C)[C@H]3CC[C@]12C	inactive	–	–	inactive	inactive	inactive
O=C1c2cccc(O)c2C(=O)c2c(O)cccc21	inactive	28.6 µM (active) and 38.9 µM (active)	–	9.03 µM (active) and 6.45 µM (active)	inactive	inactive
CN(C)c1nc(N(C)C)nc(N(C)C)n1	–	–	–	–	inactive	–
OC[C@H]1O[C@@H]2O[C@H]3[C@H](O)[C@@H](O)[C@@H](O[C@H]4[C@H](O)[C@@H](O)[C@@H](O[C@H]5[C@H](O)[C@@H](O)[C@@H](O[C@H]6[C@H](O)[C@@H](O)[C@@H](O[C@H]7[C@H](O)[C@@H](O)[C@@H](O[C@H]8[C@H](O)[C@@H](O)[C@@H](O[C@H]1[C@H](O)[C@H]2O)O[C@@H]8CO)O[C@@H]7CO)O[C@@H]6CO)O[C@@H]5CO)O[C@@H]4CO)O[C@@H]3CO	–	31.8 µM (active) and inactive	inactive	inactive	inactive	inactive
